# Results taken from publication PMC7862700, “An all-to-all approach to the identification of sequence-specific readers for epigenetic DNA modifications on cytosine”.
# Assays:
# Test in all cases: DAPPL (digital affinity profiling via proximity ligation, sequencing); 10 mM Tris-HCl pH 7.5, 50 mM NaCl, 1 mM DTT, 4% glycerol, room temperature, 30 min; GST-TFs on glutathione beads, 16-mer random dsDNA library, 0.1% formaldehyde crosslink after washing; high values mean tight binding
# FLI1 = biological target: T1, FLI1 (Homo sapiens, UniProt Q01543 1-452); conditions: protein: recombinant; tags: N-terminal GST; dsDNA, one strand shown
# T1 sequence: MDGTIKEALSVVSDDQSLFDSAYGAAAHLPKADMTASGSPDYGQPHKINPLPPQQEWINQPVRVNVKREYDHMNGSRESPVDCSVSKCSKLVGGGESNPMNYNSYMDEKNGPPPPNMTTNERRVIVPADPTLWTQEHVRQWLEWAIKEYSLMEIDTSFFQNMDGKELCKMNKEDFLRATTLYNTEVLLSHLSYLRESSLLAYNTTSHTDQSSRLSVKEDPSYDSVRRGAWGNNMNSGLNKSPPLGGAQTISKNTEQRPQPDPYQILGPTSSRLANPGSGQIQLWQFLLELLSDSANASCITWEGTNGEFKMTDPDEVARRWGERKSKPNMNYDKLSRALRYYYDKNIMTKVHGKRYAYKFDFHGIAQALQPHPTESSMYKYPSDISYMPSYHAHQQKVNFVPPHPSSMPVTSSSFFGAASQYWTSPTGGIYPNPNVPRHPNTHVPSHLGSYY
# In short: (§1)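 GST fusions of human transcription factors were expressed in yeast and captured with glutathione beads. Once given DNA barcodes and pooled alongside a tag-only sample, they were incubated for 30 min at room temperature with 200 nmole of a random double-stranded 16-mer DNA library in Tris/NaCl/DTT/glycerol buffer, then washed, crosslinked (0.1% formaldehyde), proximity-ligated, PCR-amplified and sequenced on an Illumina NextSeq500. The binding signal of each hexamer is its read frequency for a factor divided by its frequency for the tag-only sample.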
# ELK1 = biological target: T2, ELK1 (Homo sapiens, UniProt P19419 1-428); conditions: protein: recombinant; tags: N-terminal GST; dsDNA, one strand shown
# T2 sequence: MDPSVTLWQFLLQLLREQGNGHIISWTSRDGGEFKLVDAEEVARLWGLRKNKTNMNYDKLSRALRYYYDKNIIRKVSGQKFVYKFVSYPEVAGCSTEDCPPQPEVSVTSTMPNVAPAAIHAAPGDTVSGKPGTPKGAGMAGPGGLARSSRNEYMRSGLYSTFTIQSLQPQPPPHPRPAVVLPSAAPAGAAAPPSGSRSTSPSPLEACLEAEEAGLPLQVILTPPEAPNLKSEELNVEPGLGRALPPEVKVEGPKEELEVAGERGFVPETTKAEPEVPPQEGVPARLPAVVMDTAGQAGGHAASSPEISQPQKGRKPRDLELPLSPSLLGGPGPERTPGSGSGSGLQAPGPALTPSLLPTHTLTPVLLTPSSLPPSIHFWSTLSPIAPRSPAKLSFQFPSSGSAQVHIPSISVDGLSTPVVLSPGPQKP
# In short: as §1
# GABPA = biological target: T3, GABPA (Homo sapiens, UniProt Q06546 1-454); conditions: protein: recombinant; tags: N-terminal GST; dsDNA, one strand shown
# T3 sequence: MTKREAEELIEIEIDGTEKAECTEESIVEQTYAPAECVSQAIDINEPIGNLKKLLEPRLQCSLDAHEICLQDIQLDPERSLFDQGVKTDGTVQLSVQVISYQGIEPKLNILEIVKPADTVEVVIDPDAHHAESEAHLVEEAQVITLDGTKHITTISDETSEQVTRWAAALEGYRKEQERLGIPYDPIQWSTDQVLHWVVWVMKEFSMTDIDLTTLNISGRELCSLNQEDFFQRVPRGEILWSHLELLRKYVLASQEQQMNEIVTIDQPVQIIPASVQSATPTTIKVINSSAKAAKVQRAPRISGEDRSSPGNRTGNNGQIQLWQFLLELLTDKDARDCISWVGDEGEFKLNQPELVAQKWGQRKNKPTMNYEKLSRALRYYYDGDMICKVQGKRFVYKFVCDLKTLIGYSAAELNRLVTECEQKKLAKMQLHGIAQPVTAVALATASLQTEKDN
# In short: as §1
# ERG = biological target: T4, ERG (Homo sapiens, UniProt P11308 1-479); conditions: protein: recombinant; tags: N-terminal GST; dsDNA, one strand shown
# T4 sequence: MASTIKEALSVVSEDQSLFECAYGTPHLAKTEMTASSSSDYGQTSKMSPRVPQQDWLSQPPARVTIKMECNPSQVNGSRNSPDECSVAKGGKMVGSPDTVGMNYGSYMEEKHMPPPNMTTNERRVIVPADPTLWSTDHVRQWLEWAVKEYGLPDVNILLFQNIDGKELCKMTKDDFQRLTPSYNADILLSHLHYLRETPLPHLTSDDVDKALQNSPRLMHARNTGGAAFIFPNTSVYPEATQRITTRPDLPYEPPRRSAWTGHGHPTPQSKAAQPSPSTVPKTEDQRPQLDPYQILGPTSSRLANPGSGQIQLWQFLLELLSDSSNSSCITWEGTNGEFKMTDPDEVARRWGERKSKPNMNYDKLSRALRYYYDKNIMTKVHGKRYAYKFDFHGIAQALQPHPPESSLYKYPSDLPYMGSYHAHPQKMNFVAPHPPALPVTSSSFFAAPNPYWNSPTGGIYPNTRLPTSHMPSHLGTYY
# In short: as §1
# ELF1 = ELF1 (Homo sapiens, UniProt P32519 1-619); conditions: protein: recombinant; tags: N-terminal GST; dsDNA, one strand shown
# Sequence of ELF1 (P32519 whole entry): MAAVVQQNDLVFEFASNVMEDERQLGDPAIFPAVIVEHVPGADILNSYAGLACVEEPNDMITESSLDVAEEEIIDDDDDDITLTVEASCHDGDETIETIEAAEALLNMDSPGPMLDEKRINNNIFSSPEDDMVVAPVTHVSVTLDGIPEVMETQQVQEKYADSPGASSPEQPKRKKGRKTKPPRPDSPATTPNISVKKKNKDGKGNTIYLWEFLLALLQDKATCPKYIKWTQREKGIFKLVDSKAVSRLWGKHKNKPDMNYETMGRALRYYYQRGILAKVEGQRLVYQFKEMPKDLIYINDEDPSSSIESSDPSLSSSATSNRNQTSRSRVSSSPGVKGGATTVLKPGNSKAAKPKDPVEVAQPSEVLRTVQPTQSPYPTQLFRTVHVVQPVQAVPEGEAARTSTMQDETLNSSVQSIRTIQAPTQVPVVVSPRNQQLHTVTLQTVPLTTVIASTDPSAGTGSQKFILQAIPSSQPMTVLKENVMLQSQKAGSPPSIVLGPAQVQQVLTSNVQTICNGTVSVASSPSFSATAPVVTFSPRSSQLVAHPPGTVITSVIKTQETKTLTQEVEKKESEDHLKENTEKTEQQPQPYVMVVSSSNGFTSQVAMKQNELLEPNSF
# In short: as §1
# EHF = biological target: T5, EHF (Homo sapiens, UniProt Q9NZC4 1-300); conditions: protein: recombinant; tags: N-terminal GST; dsDNA, one strand shown
# T5 sequence: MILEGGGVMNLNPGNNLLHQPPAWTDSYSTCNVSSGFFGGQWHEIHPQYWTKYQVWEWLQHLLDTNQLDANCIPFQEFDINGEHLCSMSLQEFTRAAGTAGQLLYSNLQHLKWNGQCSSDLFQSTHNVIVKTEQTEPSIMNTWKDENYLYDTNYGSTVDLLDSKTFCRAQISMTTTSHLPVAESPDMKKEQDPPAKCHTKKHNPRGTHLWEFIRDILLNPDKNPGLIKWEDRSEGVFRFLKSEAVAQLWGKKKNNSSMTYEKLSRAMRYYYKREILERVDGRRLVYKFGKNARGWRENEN
# In short: as §1
# SPI1 = SPI1 (Homo sapiens, UniProt P17947 1-270); conditions: protein: recombinant; tags: N-terminal GST; dsDNA, one strand shown
# In short: as §1
# SPIB = SPIB (Homo sapiens, UniProt Q01892 1-262); conditions: protein: recombinant; tags: N-terminal GST; dsDNA, one strand shown
# Sequence of SPIB (Q01892 whole entry): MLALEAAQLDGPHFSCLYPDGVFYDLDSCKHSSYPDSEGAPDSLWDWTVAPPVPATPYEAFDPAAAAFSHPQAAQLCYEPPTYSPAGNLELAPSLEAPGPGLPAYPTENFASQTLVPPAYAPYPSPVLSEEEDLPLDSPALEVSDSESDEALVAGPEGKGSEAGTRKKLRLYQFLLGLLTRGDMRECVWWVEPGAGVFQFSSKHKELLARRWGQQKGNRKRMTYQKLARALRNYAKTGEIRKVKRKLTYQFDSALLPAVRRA
# In short: as §1
# ELK3 = biological target: T6, ELK3 (Homo sapiens, UniProt P41970 1-407); conditions: protein: recombinant; tags: N-terminal GST; dsDNA, one strand shown
# T6 sequence: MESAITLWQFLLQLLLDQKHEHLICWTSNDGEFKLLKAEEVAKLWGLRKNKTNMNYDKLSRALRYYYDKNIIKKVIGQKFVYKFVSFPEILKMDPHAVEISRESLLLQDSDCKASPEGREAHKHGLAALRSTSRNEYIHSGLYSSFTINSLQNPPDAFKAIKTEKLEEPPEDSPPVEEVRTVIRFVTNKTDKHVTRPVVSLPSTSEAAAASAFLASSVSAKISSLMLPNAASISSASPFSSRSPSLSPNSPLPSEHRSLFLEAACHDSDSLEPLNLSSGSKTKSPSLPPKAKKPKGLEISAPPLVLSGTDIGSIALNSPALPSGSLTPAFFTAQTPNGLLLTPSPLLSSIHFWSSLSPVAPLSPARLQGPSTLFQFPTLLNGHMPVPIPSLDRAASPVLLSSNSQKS
# In short: as §1
# FEV = biological target: T7, FEV (Homo sapiens, UniProt Q99581 1-238); conditions: protein: recombinant; tags: N-terminal GST; dsDNA, one strand shown
# T7 sequence: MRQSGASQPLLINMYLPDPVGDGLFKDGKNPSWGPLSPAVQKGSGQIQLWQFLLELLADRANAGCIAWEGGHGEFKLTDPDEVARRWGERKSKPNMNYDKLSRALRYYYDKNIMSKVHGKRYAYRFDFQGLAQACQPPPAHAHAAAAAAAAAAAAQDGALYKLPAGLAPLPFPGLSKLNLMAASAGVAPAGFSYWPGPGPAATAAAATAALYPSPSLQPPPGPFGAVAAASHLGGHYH
# In short: as §1
# ETV5 = ETV5 (Homo sapiens, UniProt P41161 1-510); conditions: protein: recombinant; tags: N-terminal GST; dsDNA, one strand shown
# Sequence of ETV5 (P41161 whole entry): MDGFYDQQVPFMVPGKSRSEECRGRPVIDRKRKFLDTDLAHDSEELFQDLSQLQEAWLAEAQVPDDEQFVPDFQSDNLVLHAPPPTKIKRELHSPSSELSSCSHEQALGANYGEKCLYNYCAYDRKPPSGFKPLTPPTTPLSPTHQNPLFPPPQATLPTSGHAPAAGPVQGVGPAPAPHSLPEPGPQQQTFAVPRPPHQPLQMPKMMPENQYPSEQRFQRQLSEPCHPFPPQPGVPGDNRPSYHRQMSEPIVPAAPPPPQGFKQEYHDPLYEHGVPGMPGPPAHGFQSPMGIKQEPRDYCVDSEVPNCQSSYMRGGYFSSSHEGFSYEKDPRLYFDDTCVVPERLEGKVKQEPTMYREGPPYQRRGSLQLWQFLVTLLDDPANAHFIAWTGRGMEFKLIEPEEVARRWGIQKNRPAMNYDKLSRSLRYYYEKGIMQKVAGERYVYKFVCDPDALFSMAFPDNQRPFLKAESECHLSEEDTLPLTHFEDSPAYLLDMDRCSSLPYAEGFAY
# In short: as §1
# HSF1 = HSF1 (Homo sapiens, UniProt Q00613 1-529); conditions: protein: recombinant; tags: N-terminal GST; chain copies: 3; dsDNA, one strand shown
# Sequence of HSF1 (Q00613 whole entry): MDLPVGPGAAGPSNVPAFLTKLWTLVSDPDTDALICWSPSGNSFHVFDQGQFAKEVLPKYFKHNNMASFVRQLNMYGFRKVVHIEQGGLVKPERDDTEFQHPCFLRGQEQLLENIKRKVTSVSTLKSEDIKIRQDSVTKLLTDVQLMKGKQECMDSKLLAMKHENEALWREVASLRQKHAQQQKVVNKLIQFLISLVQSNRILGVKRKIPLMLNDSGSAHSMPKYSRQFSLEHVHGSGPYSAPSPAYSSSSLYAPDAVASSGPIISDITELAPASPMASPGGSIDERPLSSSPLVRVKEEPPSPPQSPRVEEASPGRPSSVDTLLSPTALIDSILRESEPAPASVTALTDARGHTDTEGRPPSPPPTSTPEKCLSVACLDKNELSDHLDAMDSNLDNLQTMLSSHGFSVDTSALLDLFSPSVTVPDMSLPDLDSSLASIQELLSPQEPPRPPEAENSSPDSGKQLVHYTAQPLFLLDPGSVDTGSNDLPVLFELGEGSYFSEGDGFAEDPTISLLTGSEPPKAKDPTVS
# In short: as §1
# SPIC = biological target: T8, SPIC (Homo sapiens, UniProt Q8N5J4 1-248); conditions: protein: recombinant; tags: N-terminal GST; dsDNA, one strand shown
# T8 sequence: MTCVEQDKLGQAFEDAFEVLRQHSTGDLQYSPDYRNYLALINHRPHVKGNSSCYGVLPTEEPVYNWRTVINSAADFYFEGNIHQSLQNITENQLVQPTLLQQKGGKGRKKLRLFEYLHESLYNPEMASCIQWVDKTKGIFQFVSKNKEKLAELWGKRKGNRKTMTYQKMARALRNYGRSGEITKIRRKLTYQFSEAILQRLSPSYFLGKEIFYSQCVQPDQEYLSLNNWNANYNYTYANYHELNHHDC
# In short: as §1
# ELF4 = ELF4 (Homo sapiens, UniProt Q99607 1-663); conditions: protein: recombinant; tags: N-terminal GST; dsDNA, one strand shown
# Sequence of ELF4 (Q99607 whole entry): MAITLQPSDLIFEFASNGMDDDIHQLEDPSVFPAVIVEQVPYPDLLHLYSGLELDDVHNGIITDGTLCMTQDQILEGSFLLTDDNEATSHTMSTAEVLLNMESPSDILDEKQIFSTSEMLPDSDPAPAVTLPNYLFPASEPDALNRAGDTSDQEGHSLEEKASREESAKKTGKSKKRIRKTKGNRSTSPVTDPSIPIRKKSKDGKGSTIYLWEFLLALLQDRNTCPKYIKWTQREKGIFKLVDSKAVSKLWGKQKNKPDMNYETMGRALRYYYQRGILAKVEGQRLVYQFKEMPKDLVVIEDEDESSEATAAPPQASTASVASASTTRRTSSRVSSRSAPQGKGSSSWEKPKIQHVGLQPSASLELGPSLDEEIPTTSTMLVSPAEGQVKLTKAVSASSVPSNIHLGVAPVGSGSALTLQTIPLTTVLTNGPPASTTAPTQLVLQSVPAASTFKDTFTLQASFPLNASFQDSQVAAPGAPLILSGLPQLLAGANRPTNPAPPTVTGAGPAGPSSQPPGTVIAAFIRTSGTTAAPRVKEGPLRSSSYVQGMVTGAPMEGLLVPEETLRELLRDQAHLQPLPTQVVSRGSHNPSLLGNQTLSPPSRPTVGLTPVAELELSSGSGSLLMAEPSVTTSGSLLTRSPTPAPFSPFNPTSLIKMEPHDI
# In short: as §1
# ELK4 = biological target: T9, ELK4 (Homo sapiens, UniProt P28324-2 1-405); conditions: protein: recombinant; tags: N-terminal GST; dsDNA, one strand shown
# T9 sequence: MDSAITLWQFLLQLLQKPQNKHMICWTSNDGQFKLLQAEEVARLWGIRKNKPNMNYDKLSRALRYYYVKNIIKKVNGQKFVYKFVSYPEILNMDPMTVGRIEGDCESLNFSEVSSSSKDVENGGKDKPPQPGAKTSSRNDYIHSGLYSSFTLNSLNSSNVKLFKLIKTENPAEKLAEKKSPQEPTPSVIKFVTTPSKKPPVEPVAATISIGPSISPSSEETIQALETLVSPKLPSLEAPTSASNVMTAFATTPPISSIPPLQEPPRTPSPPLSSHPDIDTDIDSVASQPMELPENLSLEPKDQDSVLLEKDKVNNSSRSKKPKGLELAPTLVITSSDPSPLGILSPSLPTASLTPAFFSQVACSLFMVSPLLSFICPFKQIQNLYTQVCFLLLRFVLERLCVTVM
# In short: as §1
# ETV2 = biological target: T10, ETV2 (Homo sapiens, UniProt O00321 1-342); conditions: protein: recombinant; tags: N-terminal GST; dsDNA, one strand shown
# T10 sequence: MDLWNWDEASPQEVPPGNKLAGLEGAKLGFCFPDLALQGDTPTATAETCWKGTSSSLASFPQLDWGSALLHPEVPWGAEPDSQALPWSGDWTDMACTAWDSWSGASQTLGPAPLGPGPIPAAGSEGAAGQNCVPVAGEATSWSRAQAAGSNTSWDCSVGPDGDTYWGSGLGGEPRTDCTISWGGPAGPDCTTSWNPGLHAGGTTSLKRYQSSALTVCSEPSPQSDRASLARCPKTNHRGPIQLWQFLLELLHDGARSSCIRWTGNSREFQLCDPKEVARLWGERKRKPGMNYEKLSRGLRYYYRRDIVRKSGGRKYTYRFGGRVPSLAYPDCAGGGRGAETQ
# In short: as §1
# ELF3 = biological target: T11, ELF3 (Homo sapiens, UniProt P78545 1-371); conditions: protein: recombinant; tags: N-terminal GST; dsDNA, one strand shown
# T11 sequence: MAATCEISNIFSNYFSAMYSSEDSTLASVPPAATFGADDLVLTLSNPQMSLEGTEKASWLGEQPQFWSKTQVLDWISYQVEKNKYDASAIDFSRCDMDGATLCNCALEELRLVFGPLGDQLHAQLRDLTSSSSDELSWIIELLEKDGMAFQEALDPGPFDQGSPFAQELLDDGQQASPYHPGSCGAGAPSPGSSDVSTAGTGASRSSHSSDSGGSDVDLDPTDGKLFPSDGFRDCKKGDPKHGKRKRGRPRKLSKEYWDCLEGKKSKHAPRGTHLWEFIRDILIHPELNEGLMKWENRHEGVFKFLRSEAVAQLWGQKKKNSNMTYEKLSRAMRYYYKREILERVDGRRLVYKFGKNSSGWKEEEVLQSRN
# In short: as §1
# CRX = CRX (Homo sapiens, UniProt O43186 1-299); conditions: protein: recombinant; tags: N-terminal GST; dsDNA, one strand shown
# Sequence of CRX (O43186 whole entry): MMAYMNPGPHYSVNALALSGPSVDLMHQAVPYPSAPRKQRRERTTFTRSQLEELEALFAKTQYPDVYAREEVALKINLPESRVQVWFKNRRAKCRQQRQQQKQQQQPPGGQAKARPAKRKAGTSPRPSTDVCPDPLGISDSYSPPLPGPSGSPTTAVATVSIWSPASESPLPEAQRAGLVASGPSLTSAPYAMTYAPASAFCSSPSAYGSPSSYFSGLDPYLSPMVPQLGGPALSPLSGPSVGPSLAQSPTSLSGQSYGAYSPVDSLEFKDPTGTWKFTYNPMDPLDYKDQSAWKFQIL
# In short: as §1
# ETV1 = ETV1 (Homo sapiens, UniProt P50549 1-477); conditions: protein: recombinant; tags: N-terminal GST; dsDNA, one strand shown
# Sequence of ETV1 (P50549 whole entry): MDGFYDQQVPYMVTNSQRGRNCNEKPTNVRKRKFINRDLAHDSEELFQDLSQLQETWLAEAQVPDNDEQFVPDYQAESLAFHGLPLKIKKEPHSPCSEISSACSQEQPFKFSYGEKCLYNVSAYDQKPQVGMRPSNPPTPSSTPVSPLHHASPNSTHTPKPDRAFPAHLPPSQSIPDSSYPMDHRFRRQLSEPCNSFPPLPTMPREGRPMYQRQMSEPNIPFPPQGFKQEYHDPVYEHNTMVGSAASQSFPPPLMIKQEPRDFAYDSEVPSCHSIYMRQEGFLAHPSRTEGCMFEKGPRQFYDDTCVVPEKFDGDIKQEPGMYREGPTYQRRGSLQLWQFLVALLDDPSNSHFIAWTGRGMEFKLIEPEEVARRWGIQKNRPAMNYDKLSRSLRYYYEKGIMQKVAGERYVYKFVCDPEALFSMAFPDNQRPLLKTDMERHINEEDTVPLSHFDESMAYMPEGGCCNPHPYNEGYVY
# In short: as §1
sequence,measurement,setting,value
TTGCAA,binding signal,FLI1,"1.14 fold enrichment (6-mer frequency, TF over GST control)"
same,binding signal,ELK1,"1.28 fold enrichment (6-mer frequency, TF over GST control)"
same,binding signal,GABPA,"1.2 fold enrichment (6-mer frequency, TF over GST control)"
same,binding signal,ERG,"1.08 fold enrichment (6-mer frequency, TF over GST control)"
same,binding signal,ELF1,"1.18 fold enrichment (6-mer frequency, TF over GST control)"
same,binding signal,EHF,"1.2 fold enrichment (6-mer frequency, TF over GST control)"
same,binding signal,SPI1,"1.04 fold enrichment (6-mer frequency, TF over GST control)"
same,binding signal,SPIB,"1.15 fold enrichment (6-mer frequency, TF over GST control)"
same,binding signal,ELK3,"1.29 fold enrichment (6-mer frequency, TF over GST control)"
same,binding signal,FEV,"1.12 fold enrichment (6-mer frequency, TF over GST control)"
same,binding signal,ETV5,"1.17 fold enrichment (6-mer frequency, TF over GST control)"
same,binding signal,HSF1,"1.07 fold enrichment (6-mer frequency, TF over GST control)"
same,binding signal,SPIC,"1.09 fold enrichment (6-mer frequency, TF over GST control)"
same,binding signal,ELF4,"1.19 fold enrichment (6-mer frequency, TF over GST control)"
same,binding signal,ELK4,"1.21 fold enrichment (6-mer frequency, TF over GST control)"
same,binding signal,ETV2,"1.22 fold enrichment (6-mer frequency, TF over GST control)"
same,binding signal,ELF3,"1.13 fold enrichment (6-mer frequency, TF over GST control)"
same,binding signal,CRX,"1.12 fold enrichment (6-mer frequency, TF over GST control)"
same,binding signal,ETV1,"1.27 fold enrichment (6-mer frequency, TF over GST control)"
